High-throughput results deposited in PubChem BioAssay by National Center for Advancing Translational Sciences (NCATS).
An excerpt weighted towards active compounds, which were near 5.3% of everything screened.
HP1b binding inh = inhibitors of HP1-beta chromodomain binding to methylated histone tails; actives 0.56% (n = 390,000); P83916; Potency, µM (doses to about 114 µM), for the others: at the highest dose activity change, negative = inhibition, actives largely listed as inhibitors; AlphaScreen HP1-beta / biotin-H3K9me3 peptide binding; also: potency is read from the fitted curve at half-maximal effect; nearly all actives have a fitted effect of over 70% in size
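Compound inhibition of the preformed complex between 50 nM HP1-beta and 50 nM biotinylated H3K9me3 peptide was read by AlphaScreen. Buffer was PBS pH 7.4 with 0.01% Tween-20. Incubations ran 30 min at room temperature, with 10 ug/mL donor/acceptor beads.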
TDP1 block = blocks human tyrosyl-DNA phosphodiesterase 1; Potency, µM (doses to about 130 µM), for inactives: at the highest dose activity change, negative = inhibition, usual class: inhibitors; Q9NUW8; actives 0.28% (n = 350,000); recombinant TDP1, AlphaScreen DNA substrate cleavage; also: potency is read from the fitted curve at half-maximal effect; % is scaled to controls: 0 for no effect and ±100 for the full control effect; nearly all actives have a fitted effect of over 40% in size
Target sequence (Q9NUW8 whole entry, looked up): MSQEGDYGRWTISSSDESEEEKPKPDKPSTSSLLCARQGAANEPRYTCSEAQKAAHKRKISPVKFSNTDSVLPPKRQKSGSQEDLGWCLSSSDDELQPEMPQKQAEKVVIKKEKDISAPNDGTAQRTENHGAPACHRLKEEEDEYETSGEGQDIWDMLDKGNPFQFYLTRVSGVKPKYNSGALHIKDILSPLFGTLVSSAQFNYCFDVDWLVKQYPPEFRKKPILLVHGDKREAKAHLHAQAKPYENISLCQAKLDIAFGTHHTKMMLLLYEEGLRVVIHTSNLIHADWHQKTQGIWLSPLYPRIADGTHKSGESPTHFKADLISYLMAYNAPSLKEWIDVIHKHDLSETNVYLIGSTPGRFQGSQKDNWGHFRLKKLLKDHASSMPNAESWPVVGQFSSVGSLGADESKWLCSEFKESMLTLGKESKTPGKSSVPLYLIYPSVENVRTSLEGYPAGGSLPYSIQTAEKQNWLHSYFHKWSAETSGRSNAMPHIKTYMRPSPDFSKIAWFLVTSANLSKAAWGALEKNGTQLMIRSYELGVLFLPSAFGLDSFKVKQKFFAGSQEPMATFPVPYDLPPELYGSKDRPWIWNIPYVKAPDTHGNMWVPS
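Here, a 5' biotin and 3' phosphotyrosine-FITC DNA oligonucleotide reports Tdp1 activity: intact substrate bridges AlphaScreen beads, while cleavage leaves a 3' phosphate and drops signal. All incubations at room temperature.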
CtBP-E1A blk = blocks the CtBP interaction with E1A. AlphaScreen GST-E1A/His-CtBP binding, 1536-well; active compounds read low. activity change, % (concentration not given with the values). actives 0.49% (n = 340,000); in the data active = activity change below about -65%; inconclusive = mostly about -30% to -63%; also: % is scaled to controls: 0 for no effect and ±100 for the full control effect
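AlphaScreen with 125 nM GST-E1A and 125 nM His-CtBP (5X stocks) in Tris pH 8.0, 300 mM NaCl, BSA, Tween 20, TCEP. Compounds preincubated 2 h at 37 deg C, then glutathione donor/nickel acceptor beads added for 1 h at 37 deg C in dark.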
JMJD2A Tudor inh = JMJD2A Tudor domain (human) inhibition | O75164 | AID 504339 | AlphaScreen JMJD2A-Tudor / H3K4me3 peptide binding | actives 4.4% (n = 390,000) | Potency, µM (highest dose often 114 µM), for the others: top-dose activity change, negative = inhibition, usual class: inhibitors; also: potency is read from the fitted curve at half-maximal effect; % is scaled to controls: 0 for no effect and ±100 for the full control effect; nearly all actives have a fitted effect of over 50% in size
Six1-Eya2 blk = blocks human Six1 binding to Eya2; activity change, % (no concentration beside the values); actives 0.56% (n = 360,000); AlphaScreen GST-Six1/His-Eya2 binding, biochemical; active compounds read low; Q15475+O00167; in the data active = activity change below about -65%; inconclusive = mostly about -30% to -63%; also: % is scaled to controls: 0 for no effect and ±100 for the full control effect
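Six1/Eya2 binding was read as AlphaScreen signal after compounds were pinned into GST-Six1 plus His-tagged Eya2 (5X stock 250/500 nM) in pH 8.0 Tris/NaCl/TCEP buffer, beads added, then incubated 1 h, 37 C, dark.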
BAZ2B inh = blocks human BAZ2B. actives 4.4% (n = 360,000). Q9UIF8. AlphaScreen BAZ2B-H3K14Ac peptide displacement. Potency, µM (doses to about 114 µM), without a hit: at the highest dose activity change, negative = inhibition, actives largely listed as inhibitors; also: potency is read from the fitted curve at half-maximal effect; % is scaled to controls: 0 for no effect and ±100 for the full control effect; nearly all actives have a fitted effect of over 60% in size
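Inhibition is scored as reduced AlphaScreen emission. The BAZ2B/b-H3(5-23)K14Ac complex (50 nM each) in PBS pH 7.4, 0.01% Tween-20 meets compound (up to 110 uM) for 30 min at RT before bead addition.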
* = called active by the depositor; ? = inconclusive; · = not tested or not shown; [ ] = another dose, or the depositor's remark. Unless noted, calls follow the shape of the dose curve; as a rule, active = well fitted inhibition curve with a large enough effect; inconclusive = small, poorly fitted or top-dose-only effect; inactive = no such curve, though single readings can be large or run the other way.

SMILES | HP1b binding inh | TDP1 block | CtBP-E1A blk | JMJD2A Tudor inh | Six1-Eya2 blk | BAZ2B inh
S=c1[nH]nc(Cn2nnc3ccccc32)n1-c1ccc(Cl)cc1 | 49% | 12% | -6 | -6% | 4 | -7%
COc1cccc(NC(=O)CSc2nc(C)cs2)c1 | 24% | 2% | 1 | 9% | 0 | 9%
CCOC(=O)c1cc2c(C)n(-c3ccc(C)cc3)c(C)c2ccc1=O | ? | 6% | -16 | ? | -17 | 45µM*
O=[N+]([O-])c1cccc(N=Nc2ccc(O)cc2O)c1 | -12%[57 µM] | · | -13 | ? | -15 | ·
CCOC(=O)c1c(C)[nH]c(C(=O)COC(=O)/C=C/c2cccc(OC)c2OC)c1C | 14% | 3% | -1 | -9% | 1 | 7%
O=C(Nc1cccc(C(=O)OCc2cc(=O)n3ccsc3n2)c1)c1ccc(F)cc1 | 17% | -6% | · | -1% | · | -6%
CCCOc1ccc(-c2nc(C#N)c(N3CCN(CC)CC3)o2)cc1 | 50µM* | 7% | -18 | ? | -23 | 40µM*
Cc1ccc(/C=C2\SC(=S)N(CCC(=O)Nc3cccnc3)C2=O)cc1 | 36% | 4% | 6 | -8% | -1 | -18%
COc1ccccc1CNC(=O)COc1cc(=O)n(C)c2ccccc12 | 5% | 7% | · | -14% | · | -7%
COC(=O)C/C=C\[C@@H](C)[C@@H](/C=N\OC[C@@H](O)[C@H]1O[C@H]2OC(C)(C)O[C@H]2[C@@H]1O)NS(=O)(=O)c1ccc(C)cc1 | · | 9%[21 µM] | · | · | · | ·
Cc1ccccc1CNC(=O)c1ccc2[nH]c(C)c(C)c2c1 | -16% | 11% | · | 50µM* | · | 40µM*
CCn1c(SC)nnc1-c1c[nH]c2ccccc12 | 26% | 3% | 2 | -11% | 2 | -4%
COc1cc(N=Nc2ccc(C)cc2S(N)(=O)=O)c(C)cc1N | 20µM* | · | ? | 6.3µM* | ? | ·
COc1cc(/C=C(\C#N)C(=O)Nc2ccc(C(=O)O)cc2)ccc1OC(=O)c1cccc(F)c1 | ? | 50µM* | -20 | ? | -6 | ?
N#Cc1nc(COc2ccccc2F)oc1NCCCn1ccnc1 | 31% | 4% | -75* | ? | ? | ?
Cc1ccc(C)c(S(=O)(=O)N2CCCOC2CNC(=O)C(=O)NCCCn2ccnc2)c1 (stereo unspecified) | ? | 5% | 3 | -33% | -9 | 45µM*
Cc1cc2c(cc1S(=O)(=O)CCC(=O)N1CCN(c3ccccc3)CC1)OCC(=O)N2 | 32% | 1% | · | -3% | · | -16%
Cc1ccc(OCC(=O)N/N=C\c2c(C)[nH]n(-c3ccccc3)c2=O)c([N+](=O)[O-])c1 | 9% | 9% | -81* | ? | -91* | ?
CCc1ccccc1S(=O)(=O)Cc1ccc(C(=O)NCCc2ccc(C)cc2)o1 | 49% | 0% | · | 20µM* | · | -2%
CNC(=O)c1nc(C)n(-c2ccc(Cl)cc2Cl)n1 | -11% | -1% | 8 | 10µM* | 5 | -5%
COc1ccc2[nH]c(=O)c(-c3nnn(-c4ccccc4)n3)cc2c1 | 43% | 6% | -2 | 0% | -6 | 0%
O=S(=O)(c1cccc(Cl)c1)N1CCN(c2nc(-c3ccccc3)nc3ccccc23)CC1 | 26% | 1% | · | -9% | · | ·
CCOc1ccccc1C=NNC(=O)c1cccc2ccccc12 | 25% | · | 3 | -8% | 4 | ·
S=c1[nH]nc(-c2ccncc2)n1/N=C/c1ccccc1 | 11% | 3% | 13 | 7.9µM* | 10 | -7%
O=C(O)c1csc(N/N=C/c2ccc(Br)cc2)n1 | 30% | 0% | -12 | -20% | -11 | 79µM*
SMILES | HP1b binding inh | TDP1 block | CtBP-E1A blk | JMJD2A Tudor inh | Six1-Eya2 blk | BAZ2B inh
CC1CCN(CCCOc2ccc(Br)cc2Cl)CC1 | ? | -7% | 16 | 4µM* | -5 | 56µM*
Cc1ccc(N=Nc2ccc(O)c3ncccc23)cc1C | -5% | 8% | -5 | ? | -18 | -30%
Brc1ccc2c(c1)c1cc(Br)ccc1n2CC1CO1 (stereo unspecified) | · | 7% | · | · | · | ·
CCOc1ccc(C(=O)c2cn(CC(=O)Nc3ccc(F)c(F)c3)c3cc4c(cc3c2=O)OCCO4)cc1 | 29% | 1% | · | -6% | · | -4%
COc1cccc(C(c2nnnn2Cc2ccco2)N2CCN(Cc3ccccc3)CC2)c1OC (stereo unspecified) | 28% | 10% | 5 | -10% | -5 | 50µM*
CCS(=O)(=O)N1CCN(C2CCC(c3ccccc3)CC2)CC1 (stereo unspecified) | · | -7% | · | · | · | 50µM*
Cc1cccc(N2CCN(C3(c4ccccc4)C(=O)c4ccccc4C3=O)CC2C)c1 (stereo unspecified) | ? | 10% | · | ? | · | 8.9µM*
O=C(O)c1ccccc1-c1noc(-c2ccccc2F)n1 | · | · | · | · | · | 2%
COc1ccc2nc(-n3c(O)c(C4=c5ccccc5=NC4=O)[nH]c3=S)sc2c1 | ? | -8% | 30 | ? | ? | 13µM*
O=c1cc(-c2ccccc2)n2c(SCc3ccc([N+](=O)[O-])cc3)nnc2[nH]1 | 21% | 3% | · | -24% | · | -6%
COc1cc(NC(=O)c2nc(-c3ccncc3)no2)cc(OC)c1OC | 16% | -1% | · | 0% | · | -2%
COC(=O)c1scc(-c2ccc(C)cc2)c1S(=O)(=O)Nc1ccc(N(C)C)cc1 | ? | 12% | · | ? | · | 8.9µM*
COc1ccc(Nc2ncccc2C(=O)Nc2ccccc2)cc1 | ? | -6% | -16 | ? | -10 | 50µM*
COCCCn1c(C(=O)Nc2ccc3c(c2)OCO3)cc2c(=O)n3ccccc3nc21 | 10% | 2% | 1 | 25µM* | 5 | -4%
COC(=O)c1ccc(C2Nc3ccc(/C(C)=N/NC(=O)C(OC)c4ccccc4)cc3C3C=CCC32)cc1 (stereo unspecified) | -21% | 0% | -20 | 79µM* | -12 | 56µM*
O=C(CSc1nc2ccccc2n1CCc1ccccc1)c1ccc(O)c(O)c1 | 25µM* | · | -7 | 7.9µM* | ? | 2.5µM*
COc1ccc(C(OCC(O)CNCCc2ccc(S(N)(=O)=O)cc2)c2ccc(OC)cc2)cc1 (stereo unspecified) | 10% | · | -1 | -30% | 1 | -27%
COc1ccc(C2c3c(ncn(CCCc4ccccc4)c3=N)Oc3ccc4ccccc4c32)cc1OC (stereo unspecified) | · | 6% | · | ? | · | ·
COc1ccc(C2(C)CC(C)(C)Nc3ccccc32)cc1 (stereo unspecified) | ? | · | -28 | 50µM* | ? | ?
O=c1c2ccccc2n(Cc2ccccc2F)c(=O)n1-c1cccc(F)c1 | 40% | 4% | · | 5% | · | 4%
